How the values were obtained:
[1] = molecular target: Tumor necrosis factor receptor superfamily member 10B (Homo sapiens) (UniProt O14763); assay: caspase-8 TRAIL sensitization, hit retest, confirmation, cell-based, NB7+caspase-8, with/without TRAIL, luminescence panel (AID 651596); conditions: NB7 neuroblastoma + caspase-8, TRAIL sensitization, luminescence viability, with TRAIL, mean of runs, at 10 µM, stronger effect = higher value
[2] = as above; conditions: NB7 neuroblastoma + caspase-8, without TRAIL, luminescence viability, without TRAIL, mean of runs, at 10 µM

Sequence of Tumor necrosis factor receptor superfamily member 10B (Homo sapiens) (O14763 whole entry, looked up): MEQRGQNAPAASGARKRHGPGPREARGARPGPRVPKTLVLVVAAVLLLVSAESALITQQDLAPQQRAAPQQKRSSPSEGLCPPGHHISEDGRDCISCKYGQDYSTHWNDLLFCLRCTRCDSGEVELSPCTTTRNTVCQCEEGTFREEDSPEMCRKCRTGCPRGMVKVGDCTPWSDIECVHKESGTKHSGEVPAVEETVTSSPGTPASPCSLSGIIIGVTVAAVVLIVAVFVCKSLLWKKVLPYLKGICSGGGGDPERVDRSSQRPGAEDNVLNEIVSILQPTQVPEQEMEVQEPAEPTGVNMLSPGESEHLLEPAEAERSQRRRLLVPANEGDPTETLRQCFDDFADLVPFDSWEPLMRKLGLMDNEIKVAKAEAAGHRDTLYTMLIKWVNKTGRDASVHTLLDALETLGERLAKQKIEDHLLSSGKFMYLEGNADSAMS

SMILES | activity [1] [%] | activity [2] [%]
C#Cc1ccc([C@H]2C=C(C(=O)Nc3ccccc3)O[C@@H](OCc3ccc(CO)cc3)C2)cc1 | 92 | 93.4
O=c1c2sc(-c3ccccc3)cc2nc2n1CCC2 | 46.9 | 50
COc1ccc(C(=O)/C=C/Nc2cc(C)ccn2)cc1 | 66.9 | 52.5
Cc1ccc(C(=O)Nc2ccc3nccnc3c2)cc1 | 77.5 | 74.8
Nc1nc(Nc2ccccc2)nc2ccccc12 | 69.2 | 61.3
CC(C)(C)OC(=O)NCCCCCc1cn([C@@H](CO)C(=O)NCCCCCCCCCCC(=O)N2CCN(C(=O)OC(C)(C)C)CC2)nn1 | 61.7 | 42.1
COc1cc(/C=C/c2nc3ccccc3c(=O)[nH]2)ccc1OC(F)F | 55.6 | 54.7
CC1(C)N=C(N)N=C(N)N1c1cccc(CC(=O)Nc2ccccc2)c1 | 77.8 | 85.3
O=C(Cn1ncc(Cl)c(Cl)c1=O)NC1CCCCC1 | 98 | 98.5
O=C(Nc1ccc(NC(=O)C2CC2)cn1)c1ccccc1 | 51.1 | 57
COc1ccc(C(C(=O)NC2CCCC2)N(C(=O)c2snc(-c3ccc(F)cc3)c2N)c2ccc(F)cc2)cc1 (centres undefined) | 50.3 | 43.5
c1ccn2cc(-c3ccc4c(c3)OCCO4)nc2c1 | 89 | 86
Cc1csc(C(C#N)C(=O)c2cc3ccccc3o2)n1 (centres undefined) | 57.3 | 61.2
C=CCN(CC=C)c1cnn(-c2nc3ccccc3[nH]2)c(=O)c1Cl | 69.6 | 59.7
N#CCCCC#Cc1ccc2c(c1)COc1c3ccccc3nn1-2 | 78.1 | 75.6
CC(C)Cc1nc2oc3c(Cl)ncnc3c2c2c1CCC2 | 95.9 | 96.4
Cc1ccc2nc(-c3ccccc3)nn2c1 | 83.9 | 80.3
Cc1cccc(NC(=S)NC(=O)c2oc3ccccc3c2C)n1 | 70 | 60.1
Fc1cccc(CSc2nc3ccncc3[nH]2)c1 | 55.2 | 54.4
COn1c(SCc2ccc(Cl)cc2)nc2ccccc2c1=O | 67 | 47.9
CCOc1ccc2nc(NC(=O)c3ccco3)sc2c1 | 74.4 | 69.8
CC(C)(C)c1ccc(NC(=O)c2ccsc2)cc1 | 73.7 | 71.9
CSc1ncccc1C(=O)OCC(=O)c1cc(C)n(CC2CCCO2)c1C (centres undefined) | 44 | 23.6
c1csc(-c2ccc(N3CCOCC3)nn2)c1 | 69.5 | 69.4
Cc1cc(NC(=O)c2ccc3c(c2)OCO3)no1 | 46.2 | 48.3

SMILES | activity [1] [%] | activity [2] [%]
O=C(O)c1ccc(N/N=C/c2cc3cc4c(cc3nc2Cl)OCCO4)cc1 | 96.3 | 95.3
Cc1ccc(-n2c(C3CC3c3ccc(Cl)cc3)n[nH]c2=S)cc1 (centres undefined) | 52.8 | 46.7
CC1=C(C(=O)Nc2ccccc2)C(c2ccc(C)cc2)N=C(Nc2nc3ccccc3o2)N1 (centres undefined) | 41 | 76
COc1ccc(Nc2nc(N)nc(CCl)n2)cc1 | 99.1 | 98.3
CCOC(=O)CSc1nc2cc(C)ccc2cc1C#N | 39.8 | 38.4
CCC(COC)Oc1cc(NCc2ccccc2)c2ncn(C(C)C)c2c1 (centres undefined) | -8.03 | -13.1
CC(C)c1ccc(/C=N/NC(=O)c2ccccn2)cc1 | 86.9 | 76.6
COc1cc2sc3ccc(C#CC4(O)CCCCC4)cc3c(=O)c2cc1OC | 71.4 | 71.4
O=C(Nc1nc2ccccc2[nH]1)c1ccc([N+](=O)[O-])cc1 | 53.4 | 35
CCc1ccc(/C=N/NC(=O)c2c[nH]c3ccccc23)s1 | 21.7 | 20.4
O=C(NC(=S)Nc1nc2ccccc2s1)c1cccs1 | 83.1 | 75.6
O=C(Nc1cccc(-n2cnnn2)c1)c1ccc(C(F)(F)F)cc1 | 21.7 | 10.3
O=C(COc1ccc2c(c1)OCO2)Nc1nccs1 | 52.9 | 54
O=C(/C=C/c1cccs1)N1CCc2ccccc21 | 59.8 | 55.5
CC(C)(C)C(=O)Nc1cccc(-c2nc3ccccc3c(=O)o2)c1 | 59.2 | 61.9
O=C(Nc1nc2ccccc2[nH]1)c1ccccc1O | 63.1 | 65.9
CCOC(=O)c1c(CSC(=N)N)n(-c2ccc(C)cc2)c2cc(Br)c(OC(C)=O)cc12 | 90.7 | 81.3
O=C(CCN1C(=O)NC2(CCCC2)C1=O)Nc1ccc(-c2nc3ccccc3s2)cc1 | 52.2 | 44.5
N#Cc1nc(Nc2cccc(Cl)c2)c2ncn(C3CCCC3)c2n1 | 76.7 | 57.3
Cc1ccc(/C=C(\C#N)c2nc3ccccc3[nH]2)s1 | 69.8 | 72
O=C(Nc1nc(-c2nc3ccccc3s2)cs1)C1CC1 | 59 | 69.9
CC(=O)n1cc(N(C(=O)CCl)c2ccc([N+](=O)[O-])cc2)c2ccccc21 | 97.8 | 99.3
CCCOc1ccc(-c2cn3ccccc3n2)cc1[N+](=O)[O-] | 57 | 52.1
O=[N+]([O-])c1ccc(-[n+]2ccc3ccccc3c2)c([N+](=O)[O-])c1 | 93.3 | 98.8
O=C(N/N=C/c1cc(Br)cs1)c1ccc2c(c1)OCCO2 | 78.8 | 77.9

SMILES | activity [1] [%] | activity [2] [%]
Cc1ccc(Nc2nc(N)c3ccccc3n2)cc1Cl | 75.7 | 73.1
COc1ccc(/C=C/c2cc(-c3ccc(C)cc3)o[n+]2C)cc1 | 81.8 | 90.6
Cc1c(Cl)cccc1Nc1nc(N)nc(CSc2ncccn2)n1 | 91.8 | 92.3
COC(=O)c1c(-c2ccccc2)csc1NC1=NS(=O)(=O)c2ccccc21 | 74.7 | 73.3
COCC(C)n1c(C)cc(C(=O)COC(=O)c2n[nH]c3ccccc23)c1C (centres undefined) | 58.5 | 51.9
O=C(Nc1ccc2c(c1)OCCO2)Nc1ccc2c(c1)OCO2 | 81.4 | 79.5
C(=Cc1c[nH]c2ccccc12)c1ccc2ccccc2n1 | 61.1 | 52.8
COc1ccc(OC)c(NC(=O)c2nc(S(=O)(=O)Cc3ccccc3)ncc2Cl)c1 | 97 | 98.9
Cc1cc(-c2ccc(F)cc2)n2ncc(-c3ccccc3)c2n1 | 76.6 | 84.3
Cc1cc(C(=O)COC(=O)c2n[nH]c3ccccc23)c(C)n1CC1CCCO1 (centres undefined) | 77.5 | 75.2
COc1ccc(C)cc1NC(=O)CN(Cc1nnc(-c2ccc(Cl)cc2)o1)C1CCCC1 | 76.7 | 92
Cc1cccc(NC(=O)c2ccc3c(Cl)c4c(nc3c2)CCCC4)n1 | 77.1 | 80
CC/C(=N\NC(=O)c1csc(C)c1C)c1cccs1 | 57.8 | 55.5
c1ccc(CSc2ccc(-c3ccco3)nn2)cc1 | 57.6 | 45.9
Cc1c(C(=O)Nc2cccc([N+](=O)[O-])c2)csc1-c1ccccc1 | 56.5 | 48.1
CN(C)c1ccc(-c2nc3ccccn3c2/N=C/c2ccc(Br)cc2)cc1 | 69.3 | 47
C/C(=N\NC(=O)c1ccc(Cl)cc1)c1cccs1 | 80.1 | 81.4
CC1CCN(S(=O)(=O)c2ccc3c(c2)C(=NO)c2cc(S(=O)(=O)N4CCC(C)CC4)ccc2-3)CC1 | 98.2 | 99
CCc1c(C)[nH]c2c(C)cccc2c1=O | 56.4 | 64.3
O=C(CC1SC(=Nc2ccccc2F)N(CCN2CCOCC2)C1=O)Nc1ccc(F)cc1F (centres undefined) | -3.85 | -7.28
COc1cccc(C=NNc2nnc(NN=Cc3cccc(OC)c3OC)c3ccccc23)c1OC | 83.2 | 75
CCN(CC)CCN1C(=O)/C(=C\c2ccc(Cl)c([N+](=O)[O-])c2)SC1=Nc1ccc(OC)cc1 | 82.2 | 97.3
Clc1ccc2nc(-c3ccccc3)cn2c1 | 72.7 | 74.1
C/C(=N\NC(=O)c1cc(O)ccc1O)c1cccc(NC(=O)c2ccc(Cl)cc2)c1 | 40.8 | 24.6
Cc1ccsc1/C=N/NC(=O)c1ccc2c(c1)OCCO2 | 75.9 | 68.2

SMILES | activity [1] [%] | activity [2] [%]
COc1ccc(C(=O)N/N=C(/C)c2cccc(NC(=O)c3ccccc3F)c2)cc1 | 53.5 | 62.1
O=C(Nc1nc2ccccc2[nH]1)C12CC3CC(CC(C3)C1)C2 | 66.2 | 65.7
COC(=O)CSc1nc2cc(OC)ccc2cc1C#N | 75.6 | 70
C#CCN(C[C@@H]1[C@@H](OC(=O)NCCCCCC)[C@@H](OC(=O)NCCCCCC)Cn2c(=O)ccc(=O)n21)S(=O)(=O)c1ccc(C)cc1 | 96.2 | 92.3
Cc1cc(Br)c(OCc2ccc(C(=O)N/N=C/c3ccc[nH]3)cc2)c(Br)c1 | 72.8 | 86.5
O=C(/C=C/c1ccco1)Nc1ccccc1C(=O)O | 45.1 | 42.1
Cc1cccc2sc(NNC(=O)c3ccc(S(=O)(=O)N4CC(C)CC(C)C4)cc3)nc12 (centres undefined) | 55.6 | 49.8
Cn1c(-c2ccccc2)cc2onc(-c3ccccc3)c2c1=O | 85.5 | 85.7
CCOc1ccc(/C=N/Nc2ccccn2)cc1 | 53.4 | 41.2
COc1ccc2c(n1)Sc1nc3ccccc3nc1N2 | 4.47 | 4.42
c1ccc(/N=C2\N=C(Nc3ccccn3)c3ccccc32)nc1 | 40 | 48.8
COc1ccc2nc(-c3cccc(N)c3)[nH]c2c1 | 55.8 | 41.4
CC(C)Nc1ncnc2c1cnn2-c1ccc(Cl)cc1 | 60.6 | 67.4
O=C(CSc1nnc(NC(=O)c2ccccc2)s1)NCC1CCCO1 (centres undefined) | 60.9 | 63.2
CC(C)(C)c1ccc(/C=C/C(=O)NC2=NCCS2)cc1 | 49.7 | 41.9
Cc1ccc(NC(=O)c2ccccc2)s1 | 40.7 | 32
Nc1nc(N)c2cc(Sc3ccc(Cl)cc3)ccc2n1 | 70.7 | 75.5
C=CCNC(=O)c1cc(-c2ccc3c(c2)OCO3)on1 | 63.3 | 61.1
Cc1nc(=S)c2c([nH]1)-c1ccccc1CC21CCCCC1 | 92 | 76.4
CCCCCCCN(C(=O)CCl)c1cccc(C)c1 | 99 | 99
CC1(C)Cc2c(sc(NC(=O)COc3cccc4ccccc34)c2C#N)C(C)(C)N1 | 85.3 | 94.1
Cc1nc2nc(C)n(CCN3CCOCC3)c(=O)c2c(-c2cccc([N+](=O)[O-])c2)c1C(=O)CCCCCCCCCCN1CCC(c2ccccc2)(c2ccccc2)CC1 | 92.6 | 89.9
